PubChem BioAssay AID778 (Sanford-Burnham Center for Chemical Genomics, 2007)
Screen size: about 96,000 compounds; about 20,000 (21%) were called active. Not all results are given here. Unmarked numbers belong to inactive results.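 Rule for the calls: active = CYP2C19 inhibition above a set limit at 5 µM in the primary screen (cut at about 50% in these data); inactive = the rest.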

Target: Cytochrome P450 2C19 (Homo sapiens) (UniProt P33261)
Test: blockers of cytochrome P450 2C19 activity – biochemical, luminescence, ADME assay, primary screen (AID 778);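 note: plate controls were negative control wells for no effect and 2.5 mM tranylcypromine positive control for full effect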
Details: CYP2C19 Supersomes, luciferin-H EGE luminescence, 30 min; at 5 µM; stronger effect = higher value

Chain of Cytochrome P450 2C19 (Homo sapiens) (P33261 whole entry, looked up): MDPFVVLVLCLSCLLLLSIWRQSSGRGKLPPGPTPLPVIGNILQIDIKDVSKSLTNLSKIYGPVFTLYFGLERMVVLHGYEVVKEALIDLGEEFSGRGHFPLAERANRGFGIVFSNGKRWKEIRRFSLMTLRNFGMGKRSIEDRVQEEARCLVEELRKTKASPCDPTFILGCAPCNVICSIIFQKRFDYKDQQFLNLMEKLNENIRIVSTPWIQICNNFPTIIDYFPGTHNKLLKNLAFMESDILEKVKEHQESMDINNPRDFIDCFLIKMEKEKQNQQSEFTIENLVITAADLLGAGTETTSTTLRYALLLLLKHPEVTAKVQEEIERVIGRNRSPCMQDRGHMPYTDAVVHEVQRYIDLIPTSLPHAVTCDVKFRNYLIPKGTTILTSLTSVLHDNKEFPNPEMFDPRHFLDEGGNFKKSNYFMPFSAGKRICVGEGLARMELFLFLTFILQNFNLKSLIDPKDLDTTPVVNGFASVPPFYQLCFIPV

In the case of `C=CCNC(=O)c1cc2nc(C3CC3)cc(C(F)F)n2n1`, the inhibition is reported as 51.2% (active).
In the case of `Cc1nn(C)c(Oc2ccccc2)c1[N+](=O)[O-]`, the inhibition is reported as 64% (active).
In the case of `Cc1nn(C)c(Oc2ccccc2)c1CCNS(=O)(=O)c1ccc(F)cc1`, the inhibition is reported as 96.7% (active).
For `c1ccc(CSCCc2ccncc2)cc1`, the inhibition was 99.8% (active).
In the case of `Cc1nc(Nc2ccc3c(c2)OCCO3)c2nnn(Cc3ccccc3Cl)c2n1`, the inhibition is reported as 83.2% (active).
With `O=C(/C=C/c1cccs1)c1cc(Cl)ccc1OC(=O)N1CCOCC1` the inhibition was 90.6% (active).
With `CCOC(=O)c1cc(C)sc1NC(=O)C1CCC1` the inhibition was 54.6% (active).
For `CCOc1ccc(S(=O)(=O)n2ccnc2)c2ccccc12`, the inhibition was 66.5% (active).
In the case of `CCCCOC(=O)c1ccc(N2C(=O)CC(N3CCN(C/C=C/c4ccccc4)CC3)C2=O)cc1` (centres undefined), the inhibition is reported as 86.2% (active).
In the case of `COC(=O)c1ccccc1Sc1c(/C=N/OCc2ccc(Cl)cc2)c(C(F)(F)F)nn1C`, the inhibition is reported as 72.6% (active).
`O=C(/C=C/NNC(=O)c1cccc(Br)c1)c1ccccc1` was tested, and the inhibition was 76.7% (active).
For `CCOc1ccccc1NC(=O)C12CC3CC(C1)CC(c1ccc(C)cc1)(C3)C2`, the inhibition was 51.9% (active).
In the case of `FC(F)Oc1ccccc1C1CC(c2ccc(Br)s2)Nc2ncnn21` (centres undefined), the inhibition is reported as 98.5% (active).
`CCC(c1nnnn1Cc1ccco1)N(Cc1cc2cc(OC)ccc2[nH]c1=O)C1CCCCC1` (centres undefined) was tested, and the inhibition was 53.6% (active).
In the case of `CCC(c1nnnn1Cc1ccco1)N(CCc1ccccc1)Cc1cc2ccc(OC)cc2[nH]c1=O` (centres undefined), the inhibition is reported as 92.2% (active).
In the case of `Cc1cc(Oc2ccccc2)nc(N2CCOCC2)n1`, the inhibition is reported as 94.5% (active).
In the case of `CC12c3ccccc3C(c3ccccc31)C1C(=O)N(Cc3cccnc3)C(=O)C12` (centres undefined), the inhibition is reported as 81.2% (active).
For `COc1cccc(N(CC(=O)NCCSc2ccccn2)S(C)(=O)=O)c1`, the inhibition was 53.8% (active).
For `O=C(CCSc1ccccc1)NCCSc1ccccn1`, the inhibition was 71% (active).
In the case of `Cc1ccc(S(=O)(=O)C2(S(=O)(=O)c3ccc(C)cc3)CCCC2)cc1`, the inhibition is reported as 83.3% (active).
`CN(C)S(=O)(=O)c1ccc(N2CCCC2)c(C(=O)NCc2ccccc2)c1` was tested, and the inhibition was 62.4% (active).
In the case of `Cc1cccc(NC(=O)CN2CCCN(S(=O)(=O)c3ccc(Br)s3)CC2)c1`, the inhibition is reported as 67.4% (active).
For `CC1Cc2ccccc2N1C(=O)CSc1nc2ccccc2o1` (centres undefined), the inhibition was 76.8% (active).
`O=C(CSc1nc2ccccc2o1)N1CCN(c2ccccc2)CC1` was tested, and the inhibition was 55.6% (active).

First: O=C(Nc1ccc(Cl)cc1)c1cc2nc(C3CC3)cc(C(F)(F)F)n2n1
Second: COc1ccc(-c2cc(C(F)(F)F)n3nc(C(=O)N4CCOCC4)c(Cl)c3n2)cc1
The inhibition of the first is higher: -6.4% for the first, -7.1% for the second.

First: Cc1nc(N2CCCC2C(=O)O)c2oc3ccccc3c2n1 (centres undefined)
Second: Cc1nc2ccccc2c2oc(C(=O)NCCCN3CCC(C)CC3)cc12
The inhibition of the first is higher: 2.4% for the first, -6.7% for the second.

First: Cc1ccccc1NC(=O)C(C)c1ccc(-c2ccccc2)c(F)c1 (centres undefined)
Second: COc1ccc(-c2nn(C)c(=O)c3ccccc23)cc1NC(=O)COc1ccccc1
The inhibition of the first is lower: 7.1% for the first, 25.6% for the second.

Compared with `Cc1n[nH]c(=O)n1-c1ccc(Oc2ccccc2)cc1`, `COc1ccc(Cc2nnc(NS(=O)(=O)Cc3ccccc3)s2)cc1` is lower in inhibition: 18.5% for the first, 9% for the second.

Going from `Cc1nn(C)c(Oc2ccc(Cl)cc2)c1C=O` to `Cc1cc(OC(=O)c2ccc(Cl)cc2)cc(=O)n1C`, the inhibition falls from 27.7% to -5.3%.

Going from `Cc1cccc(N2C(=O)SC(N(CC(=O)O)c3cccc(C)c3)C2=O)c1` (centres undefined) to `Cc1cccc(N(CC(=O)Nc2ccc(-c3nc4ccc(C)cc4s3)cc2)S(C)(=O)=O)c1`, the inhibition rises from 1.5% to 1.8%.

Going from `COC(=O)C(NC(=O)c1ccc(OC)cc1)(Nc1ncc(S(=O)(=O)c2ccc([N+](=O)[O-])cc2)s1)C(F)(F)F` (centres undefined) to `O=C(NC1(C(F)(F)F)NC(=O)N(Cc2cccnc2)C1=O)c1ccccc1Cl` (centres undefined), the inhibition rises from 33.8% to 39.8%.

Going from `O=C(CSCc1ccc([N+](=O)[O-])cc1)NCCSCc1ccccc1` to `O=C(COc1ccc(Cl)cc1)NCCSc1ccccc1`, the inhibition falls from 21.3% to 14.6%.

Going from `CCOc1nc(OCC)nc(-n2cc(-c3ccccc3)nn2)n1` to `Cc1cc(Nc2ccccc2)nc(N)n1`, the inhibition falls from 3.5% to -8.2%.

First: Cc1cnc(NC(=O)CSc2nnc(-c3ccc(Cl)cc3Cl)n2N)s1
Second: CCc1nnc(NC(=O)CSc2nc3c(c(=O)n2-c2ccccc2OC)SCC3)s1
The inhibition of the first is higher: 23.2% for the first, 11.4% for the second.

Compared with `COc1ccc(-c2nnc(SC(C)C#N)o2)cc1` (centres undefined), `CCC(C)OC(=O)C(C)Oc1ccc(-c2ccccc2)cc1` (centres undefined) is lower in inhibition: 10.9% for the first, 0.6% for the second.

First: C#CCNc1nc(C(C)C)nc2c1nnn2Cc1ccccc1F
Second: CCc1ccc2c(c1)cc(CN(C(=S)Nc1ccccc1Cl)C1CC1)c1nnnn12
The inhibition of the first is higher: 37.3% for the first, -11.2% for the second.

First: O=C(Nc1cc2ccccc2oc1=O)C1CCCCC1
Second: Cc1cnc(NC(=O)C2CCCC2)s1
The inhibition of the first is lower: 0.3% for the first, 17.5% for the second.

First: O=C(CC12CC3CC(CC(C3)C1)C2)Nc1ccc2c(c1)COC2=O
Second: Nc1nc(C23CC4CC(CC(C4)C2)C3)cs1
The inhibition of the first is lower: 12.8% for the first, 40.8% for the second.

First: CC(=O)Nc1ccccc1OC(=O)N1CCOCC1
Second: O=C(Oc1ccc2c(c1)CCC2)N1CCOCC1
The inhibition of the first is lower: 0.3% for the first, 11.1% for the second.

First: O=c1cc(N2CCN(Cc3ccccc3)CC2)c(-c2ccccc2)n[nH]1
Second: Cc1nnc(SCC(=O)N2CCN(c3ccccc3)CC2)n1-c1ccccc1
The inhibition of the first is higher: 19% for the first, -4.9% for the second.

Going from `CCOC(=O)c1c(NC(C)=O)sc2c(O)c(Br)ccc12` to `CCOC(=O)c1sc(NC(=O)CSc2nc(C)cc(C(F)(F)F)n2)c(C#N)c1C`, the inhibition rises from 3.8% to 19.8%.

Going from `CC(=NC1CCN(Cc2ccccc2)CC1)c1c(O)[nH]c(=O)[nH]c1=O` to `O=C(N1CCOCC1)N(Cc1ccccc1)c1ccccn1`, the inhibition rises from -7.4% to 31.3%.

Going from `CC(C)c1nnc(NC(=O)C2CCCN2S(=O)(=O)c2ccc(Cl)cc2)s1` (centres undefined) to `Cc1ccc(S(=O)(=O)NC(=O)N2CCCC(C)(C)C2)cc1`, the inhibition falls from 17.2% to -4.4%.

First: CCOc1ccc(NC(=O)CC2NCCNC2=O)cc1 (centres undefined)
Second: Cc1cccc(NC(=O)CN2C(=O)CNC2=O)c1
The inhibition of the first is higher: 1.1% for the first, -10.1% for the second.

Going from `CCOc1ccc(S(=O)(=O)N2CCCCCC2)c2ccccc12` to `CS(=O)(=O)c1ccc2nc(NC(=O)CN3CCCCCC3)sc2c1`, the inhibition falls from 32.3% to -6%.

First: CCOC(=O)c1ccc(N2C(=O)CC(N3CCC(C(=O)OCC)CC3)C2=O)cc1 (centres undefined)
Second: CCOC(=O)c1ccc(N2C(=O)CC(N3CC(C)OC(C)C3)C2=O)cc1 (centres undefined)
The inhibition of the first is higher: 47.5% for the first, 6.8% for the second.

Compared with `CCCCCCC(=O)Nc1nc(C)c(-c2csc(Nc3cccc(OC)c3)n2)s1`, `CCC(=O)N(Cc1cc2cc(OC)ccc2[nH]c1=O)c1ccccc1C` is higher in inhibition: -4.8% for the first, 21.8% for the second.

Going from `COC(=O)c1ccccc1NC(=O)Cn1nc(C(F)(F)F)c2c1CCC2` to `COC(=O)c1ccccc1NC(=O)CSc1ccccn1`, the inhibition falls from 36.4% to 26.9%.

Going from `O=C1N=C2SCCN2/C1=C\c1c(Cl)cccc1Cl` to `COc1ccc2[nH]c3c(=O)n(Cc4ccco4)cnc3c2c1`, the inhibition rises from 11.1% to 21.8%.

First: CNC(=O)n1ccc(C(=O)N2CCCCC2)n1
Second: O=C(NCN1CCN(CCO)CC1)c1cnccn1
The inhibition of the first is lower: -16.6% for the first, -8.6% for the second.

Compared with `O=C(/C=C\NCC(=O)c1ccccc1)c1ccccc1`, `CC(C)(O)C(=O)NN(C(=O)c1ccccc1)c1cccc(Br)c1` is lower in inhibition: 46.4% for the first, 2.5% for the second.

Compared with `CCC(C)(C(=O)NC1CCCC1)N(C(=O)CNC(C)=O)c1ccc(C)cc1` (centres undefined), `Cc1ccc(S(=O)(=O)N(C)C2(C)CCS(=O)(=O)C2)cc1` (centres undefined) is lower in inhibition: 21.1% for the first, 18.3% for the second.

Going from `CCOc1ccc(NC(=O)CN(C)CC(=O)Nc2cccc(Cl)c2C)cc1OCC` to `CCOCC(=O)Nc1cc(OC)c(Cl)cc1OC`, the inhibition rises from 21.6% to 29.8%.

First: CCOc1ccccc1NC(=O)C1CCC(CNc2c(N3CCOCC3)c(=O)c2=O)CC1 (centres undefined)
Second: O=C1c2ccccc2-c2ncnc3c(N4CCOCC4)cc(N4CCOCC4)c1c23
The inhibition of the first is lower: -13.1% for the first, 29.6% for the second.

Compared with `CCC(c1nnnn1Cc1ccccc1)N(Cc1cc2cc(OC)ccc2[nH]c1=O)CC1CCCO1` (centres undefined), `CCC(c1nnnn1Cc1ccco1)N(CCc1ccccc1)Cc1cc2cccc(C)c2[nH]c1=O` (centres undefined) is lower in inhibition: 44.9% for the first, 38.3% for the second.

First: CC(=O)c1ccc(Oc2cc(C)nc(-n3nc(C)cc3C)n2)cc1
Second: Cc1cc(=O)[nH]c(SCC(=O)N2c3ccccc3CC2C)n1 (centres undefined)
The inhibition of the first is lower: -5.5% for the first, 1.8% for the second.

Compared with `Cc1nc(N2CCOCC2)nc2c1CCCC2`, `CCN(CC)S(=O)(=O)c1ccc(N2CCOCC2)c(C(=O)O)c1` is lower in inhibition: 28.5% for the first, 9.1% for the second.

Compared with `CC1Oc2ccccc2N(Cc2cccnc2)C1=O` (centres undefined), `CCS(=O)(=O)c1ccc2oc(SCC(=O)N3c4ccccc4CC3C)nc2c1` (centres undefined) is lower in inhibition: 26.8% for the first, -8.1% for the second.

Going from `CCc1ccccc1N(CC(=O)NCCSCc1ccco1)S(C)(=O)=O` to `Cc1ccc(S(=O)(=O)N2CCOCC2)cc1C(=O)NCc1ccc(F)cc1`, the inhibition falls from 24% to 15.3%.

Compared with `Nc1nnc(SCCN2C(=O)c3ccccc3S2(=O)=O)s1`, `Cc1cccc(NC(=O)CSc2nnc(NC(=O)CN3CCOCC3)s2)c1` is lower in inhibition: 29% for the first, 0.9% for the second.

First: O=C(N/N=C/c1ccsc1)c1cc(O)cc(O)c1
Second: O=C(Nc1ccccc1Cl)O/N=C(/c1ccccc1)c1ccccn1
The inhibition of the first is lower: 7% for the first, 21.3% for the second.

Compound `O=C(CSc1nc2ccccc2o1)N1CCN(c2ccc(Cl)cc2)CC1` has an inhibition of 4.3%.
